# Results as given in the OligoGym collection.
# Target: ATP2B3
# Experiment: pooled miR-30 sensor sort-seq; sequence = guide strand
# Settings: shRNA
# Note: reference of the scale not given here.
row,Sequence,sensor-assay potency score (higher = more potent)
1,TTGATCAGAAACTCGGGCGTGG,0.126
2,TTCCTCACCATGTCGTCCCGGT,-0.00689
3,TTTGCTTTTAATATCTATTGGC,0.393
4,TTGACTGCTTCTGCTCAGGGGT,-0.897
5,TTGGCTTCTTTTGAACTCTTGG,0.325

# Target: ATP2C2
# Experiment: as above
# Settings: shRNA
row,Sequence,sensor-assay potency score (higher = more potent)
1,TAGAGGAACATGTGGTTCCTGA,-0.803
2,TAAGAGGAAAAACTGATCCGGT,-0.305
3,TCATCTTAAACACTTCTCCGAA,-0.15
4,TTCTGCTCTGAACTGAATGGAA,-0.474
5,TTGTGCTTTGGGCTGGTCCTGA,-0.105
6,TTAAACACTTCTCCGAACTGAG,-0.019
7,TACGACATCACCAGGAACCAGT,-0.544
8,TTGTACATGGTGCAGTAGCGGA,-1.45
9,TCATCTTCACAGACACACCAGA,-0.317
10,TTTAATATCACTTAAGTCCATC,-0.736
11,TTCCTCTTCGTCCTTCTCCAGC,-1.04

# Target: ATP6V0A1
# Experiment: as above
# Settings: shRNA
row,Sequence,sensor-assay potency score (higher = more potent)
1,TCTAAGTCAATCATGTCCCGGG,0.648
2,TTATTGGTAGCAATGTTCCAAA,-1.08
3,TTCCGCACTTTGATGAACCAGA,-0.516
4,TTTCTCAACAAATCGAAGCTTT,0.0812
5,TTTTAATTCGGTCAGTTCCAGG,-1.24
6,TTTCTTCACATCTTCTAACTTC,-0.0928
7,TTTCTGTCCAGAATACAACATT,-0.792
8,TTTCTGAGTCACATCTATGTTG,-0.762
9,TGACACAACAATAAGCAGCCTC,-0.151
10,TTGAATAACCAGACTCTGGGTA,0.472
11,TAAGTCACGAAACTGAACCTTT,-0.177
12,TTATTCTGGAACTCAACCCAGT,0.03
13,TATAAGTAAACATCGGCCGTAC,0.244
14,TTGGAAAACATTCACATCTGGA,0.211
15,TTGGAGATCATCAATCCTGGTA,0.0241
16,TTATAAGTAAACATCGGCCGTA,-0.196
17,ATAACAGACATCTTCATCTTAA,-0.304
18,TTTATTGGTAGCAATGTTCCAA,0.458
19,TTTATTCTGGAACTCAACCCAG,-0.592
20,AATACAACATTGAATAACCAGA,-1.17
21,TTAAACAGCAGCATCCAAGGTA,0.712
22,TAAGCATCTACTATGTTCTGAA,0.161
23,TCTCTTTCTCAACAAATCGAAG,-1.57
